Measurements published in ChEMBL document CHEMBL4513216, “Probing the Open Global Health Chemical Diversity Library for Multistage-Active Starting Points for Next-Generation Antimalarials” (ACS Infect Dis, 2020).
Screen size: about 69,000 compounds; about 8,600 (12%) showed an effect of 50% or more. The list comes from a sample in which strong results are over-represented; it also holds similar structures and randomly drawn compounds.

Test system: Plasmodium berghei
Assay: Screen against P. berghei liver stage (PbLuc), transformed with Luciferase, at 10uM
Type: functional, HepG2
Conditions: tested at 10 uM

Compound	INHIBITION [%]
COC[C@H]1CCC[C@]12CN(C(=O)NCc1ccccc1)CCO2	-1.58
COc1cc(C)ccc1OCC(=O)NS(=O)(=O)c1ccc(Br)s1	-2.19
CC(CO)Nc1ccc(-c2nc(Cc3ccc(F)cc3)no2)cn1 (stereo not drawn)	-37.6
O=C(NCCCNC(=O)c1cccc(O)c1)Nc1ccc(Cl)cc1	45.5
NC(=O)NC1CCN(Cc2ccccc2OCC(F)(F)F)CC1	6.7
COc1ccc(CNC(Cc2ccsc2)c2ncccc2C)cc1OC (stereo not drawn)	55.05
COCCn1ccc(=O)c(OCC(=O)Nc2ccc(OC)cc2)c1C	-35.1
CCn1nc(C)c(CNC(=O)c2nnc3ccc(OC)cc3n2)c1C	41.6
NC(=O)c1cc(NC(=O)N2CCOCC2)ccc1F	33.5
Cc1noc(C(C)C)c1C(=O)NCc1cccc(CN(C)C)c1	51.1
Cc1ccc(C(CNC(=O)c2cc(CC(C)C)nn2C)N(C)C)cc1 (stereo not drawn)	-28.8
O=C(N1CCCC1)C1(Cc2ccc(-c3cccs3)cc2)CCNC1 (stereo not drawn)	50.9
Cc1ccc(C(=O)N2CCN3C[C@H](Oc4cccc(F)c4)C[C@H]3C2)cn1	0.804
Cc1nc(CN2C(=O)COC3(CCN(C(N)=O)CC3)C2C)cs1 (stereo not drawn)	-10.3
CC(Nc1nccc(CCC(F)(F)F)n1)c1nc(-c2ccccn2)no1 (stereo not drawn)	21.2
Cc1ccccc1N1CCN(C(=O)c2cnc(N(C)C)nc2C)C(C)C1 (stereo not drawn)	25.8
Cc1cnn(-c2ccc(C(=O)N3CCN(C)CC3C)cc2)c1 (stereo not drawn)	-15.3
Cc1noc(-c2ccc(Oc3cccc(CN4CCCC4)c3F)nc2)n1	35
CN1N=C(C(=O)NCCc2csc(-c3ccccc3)n2)CCC1=O	4.95
CCc1nnc2n1CCN(C(=O)CCc1ccc3c(c1)OCO3)C2	37.4
CCCn1ccnc1-c1cccc(NC(=O)C2CCCOC2)c1 (stereo not drawn)	55
O=C1COC2(CCN(Cc3cccnc3)CC2)CN1	18.2

Compound	INHIBITION [%]
O=C(NCCc1ccncc1)c1cccc(S(=O)(=O)N[C@@H]2CCNC2)c1	-16.1
CC(=O)c1ccc(N2CCCC(CO)(CCOc3ccccc3)C2)nc1 (stereo not drawn)	70.1
Cc1ccc(-c2cc(C3=NC(=CN4CCN(C)CC4)NO3)[nH]n2)s1	39.6
CN(CC1CCOCC1)C1CCCN(c2ccccn2)C1 (stereo not drawn)	18.805
O=C(c1cc[nH]n1)N1CCCC(c2cc(C(F)(F)F)[nH]n2)C1 (stereo not drawn)	25.1
CCn1cc(CN(C)C(=O)c2cccc(CCC(C)(C)O)c2)cn1	7.11
CN(Cc1nc2ccccc2s1)C1CCCN(c2cccnn2)C1 (stereo not drawn)	24.7
O=C(N[C@@H]1CCC[C@@H](N2CCCC2)[C@@H]1O)c1cc2ccccc2[nH]1	48.4
Cc1cc(C(F)(F)F)nc(CNc2nc(C)nc3c2cnn3C)n1	19.4
COc1nc2c(cc1C(=O)N1CCCCC1c1ccccn1)CCC2 (stereo not drawn)	-34.4
Cc1ccc(CNC(=O)CN(CCC(N)=O)c2ccc(F)cc2)cc1	16
O=C(CSC1=NS(=O)(=O)c2cc(F)ccc2N1)Nc1ccc(Cl)c(Cl)c1	57.3
Cn1ncc2c1NC(=O)CC2c1cc2c(cc1Cl)OCO2 (stereo not drawn)	61.2
Cc1nc2cc(=O)[nH]n2c(C)c1CC(=O)NCc1ccc(C#N)cc1	41.2
O=C(c1cc[nH]n1)N1CC[C@@H]2CN(Cc3cccnc3)S(=O)(=O)[C@@H]2CC1	76.4
N#CC1(NC(=O)c2ccc(-c3nc(C4CC4)n[nH]3)cc2)CCC1	28.8
CCc1ccc(-c2cc(C(F)(F)F)nc(N3CCC(N)CC3)n2)cc1	91.4
O=C(C1CCOC1)N1C[C@H]2CN(Cc3nccs3)C[C@H]2C1 (stereo partly drawn)	17.1
COc1ccc(CN(C)[C@@H]2COC[C@H]2c2ccc(F)cc2)cc1	34.3
CNc1cncc(C2CCN(S(C)(=O)=O)CC2)n1	12.8
CC(C)n1c2ccccc2c2c1cc(C(=O)O)n2C(=O)N(C)C	57.5
NCCC1CN(Cc2cnc3c(-c4ccccc4)cnn3c2)CCO1 (stereo not drawn)	40.7

Compound	INHIBITION [%]
Cc1nc(CN2CCCC23CCN(c2nc4ccccc4s2)CC3)co1	14.1
O=C(Nc1ccc(F)cc1)N1CCN(Cc2noc(C3CC3)n2)CC1	-3.2
CN(C)C(=O)[C@H]1CCS(=O)(=O)[C@@H]2CN(c3ncccn3)C[C@H]12	61.1
CCOc1ccc(Cl)c(C(=O)N2CCCSCC2)n1	18.2
Cc1ccc(CN2C[C@@H]3CN(C(=O)c4cccn4C)C[C@@H]3C2)cc1	8.74
N#Cc1cccc(Cl)c1NC1CCN(CC(N)=O)CC1	13.2
CC(C)c1nn(C)c(N(C)C)c1CNC(C)c1ccccc1F (stereo not drawn)	15.5
CC(C)c1ncc(CN2CCC(CO)C2)cn1 (stereo not drawn)	8.72
COc1c(CNCc2ccc(OCC(N)=O)cc2)c(C)nn1C	35.9
CCn1cc(CN2C[C@@H]3CC[C@H]2CN(C(=O)C2CCC2)C3)cn1	4.15
O=C1NC2(CCN(CC(=O)N3CCOCC3)CC2)Nc2ccc(Br)cc21	23.89
Cc1noc(C2CCN(C(=O)c3cccs3)CC2)n1	21
CSCC(=O)N[C@H]1CC[C@H](Nc2nccc(-c3cccnc3)n2)C1	49.7
Cn1cnc2c1C(COCC1CC1)CN(C(=O)c1cscn1)C2 (stereo not drawn)	58.8
Cn1cc(CN2CCCC(c3nccnc3-c3cccc(F)c3)C2)cn1 (stereo not drawn)	9.05
CCN1CCO[C@]2(CCC[C@H]2COCc2csc(C)n2)C1	52.9
CCN(C(=O)CN1CCCC1c1ccc(F)cc1)c1ccccc1C (stereo not drawn)	-55.1
CCN1CCNC(=O)C12CCN(C(=O)Cc1ccsc1)CC2	-23.1
CC(C)c1nc(CNc2nccc(CCC(F)(F)F)n2)cs1	16.2
Cc1cnc(N2C[C@@H]3[C@@H](C2)OCC(=O)N3CC(C)C)nc1	40.8
CC(=O)N1CCN(Cc2c(C)ccc3ccccc23)CC(O)C1 (stereo not drawn)	44.3
CN1CCC2(CC1)CN(C(=O)c1cccnc1)Cc1ccccc12	33.4

Compound	INHIBITION [%]
Cc1nccn1-c1ccc(=O)n(CCNC(=O)c2ccncc2)n1	10.5
CC(=O)Nc1ccc(CNCC(O)c2ccc(Cl)cc2)cc1 (stereo not drawn)	45.7
O=C1NCCCc2[nH]c(Cc3cccc(Cl)c3)nc21	32
COc1ccc(C(=O)N2CCCC(n3cc(C)cn3)C2)c(F)c1 (stereo not drawn)	2.97
Cc1cccc(CN2C[C@@H]3CN(C(=O)c4ccco4)C[C@@H]3C2=O)n1	23.5
CCc1c(C)sc2ncnc(N3C[C@H](O)[C@@H](N4CCCC4)C3)c12	48.5
CSc1ccc(CNC(c2ccc(F)cc2)c2nccn2C)cc1 (stereo not drawn)	-1.6
O=C(NCCc1noc(-c2ccccn2)n1)NCC1CCCC1	-18.3
CC(C)n1ccnc1CN1CCCN(C(=O)c2ncccc2O)CC1	32.45
CCN1CCCC(NC(=O)c2ccc(C)[nH]c2=O)C1 (stereo not drawn)	55.5
NCC1CCC(c2c(C(N)=O)sc3ccccc23)CC1 (stereo not drawn)	14.6
CCc1ccc(C2CCCN2C(=O)NCC(=O)NCC(C)C)o1 (stereo not drawn)	60.4
O=C(c1cccs1)N1CCC[C@]2(C[C@@H](OCc3ccncc3)CO2)C1	-41
CCCN1CCC(CC(=O)NCc2cc(C)nn2C)CC1	22.3
O=C(Nc1ccc(Cl)cc1)c1nn(C2CCS(=O)(=O)C2)c2c1CCCC2 (stereo not drawn)	26.7
CC(O)CN1CCC(CNCc2cccc(Cl)c2)CC1 (stereo not drawn)	24
CCCc1nnc(NC(C)c2ccc(F)cc2)o1 (stereo not drawn)	8.48
Cc1ccc(CN2CCN(C(=O)c3ccc(Br)o3)CC2)cc1	92.8
CN(C)c1nc2cn(C3CC(C)(C)NC(C)(C)C3)c(=O)c-2c[nH]1	20.1
NC(=O)C1CCN(C(=O)c2ccn(-c3cccc(Cl)c3)n2)C1 (stereo not drawn)	-1.14
CC1(C(N)=O)CN(CC2CCOCC2)CCO1 (stereo not drawn)	26.3375
CC(=O)Nc1ccc(CNc2ccn(Cc3ccccc3)n2)cc1	-51.8

Compound	INHIBITION [%]
CCc1ccc(C2CCCN2C(=O)CNC(=O)CCC(C)C)o1 (stereo not drawn)	64.8
COCCN1CCCC(c2ccnc3c(C(N)=O)cnn23)C1 (stereo not drawn)	37.7
COc1ccc(CCCNCc2c(C)nn(C)c2N(C)C)cc1OC	45.7
CN1CCC2(COCc3cnc(-c4ccccc4)nc32)C1 (stereo not drawn)	-6.97
CCN1CCC(CC(=O)N(C)CC(=O)c2ccc(O)cc2)CC1	55
Cc1nn(C)c(C)c1CC(=O)N1CCCC(CNS(C)(=O)=O)C1 (stereo not drawn)	50.2
O=C(c1cnccn1)N1CCO[C@H]2[C@H](OCc3cccnc3)CC[C@@H]21	7.31
OC1(CN2CCC(Oc3cccc(C(F)(F)F)c3)CC2)CCNC1 (stereo not drawn)	87.7
Clc1cccc(C(CNc2ncccn2)N2CCOCC2)c1 (stereo not drawn)	-14.5
CN(C)C1CCCN(C(=O)c2cccc(-c3ncc[nH]3)c2)CC1 (stereo not drawn)	12.8
CC(=O)NCc1nnc2n1CCN(c1ncnc3c(C)csc13)CC2	24.7
CN(C)S(=O)(=O)N1CCC(c2n[nH]cc2-c2ccnc(N)c2)C1 (stereo not drawn)	-9.215
Cc1ccc(CN2CC3(CCN(C(=O)c4cscn4)C3)C2)s1	35.1
CCCn1c(SCC(N)=O)nnc1-c1csc2c1CCCC2	19.8
COc1ccc(CN2CCn3cccc3C2C)cc1F (stereo not drawn)	59.4
CC(=O)N1CCc2c(nc(N(C)C)nc2NCCC2CCCCO2)C1 (stereo not drawn)	45.1
c1coc(CN2CCn3c(COCC4CC4)nnc3C2)c1	18.5
COCC1N(C(=O)Nc2ccccc2)C2CCC1(O)CC2 (stereo not drawn)	8.61
COC(=O)CN(C(=O)C(C)c1c(F)cccc1F)c1cccc(C)n1 (stereo not drawn)	76
Cc1ccc(NC(=O)c2ccc(N3CCCCC3)nn2)c(Cl)c1	11.3
